# From PubChem BioAssay AID2625 (National Center for Advancing Translational Sciences (NCATS), 2010)
# Results filed as inconclusive are left out. A number with no mark means an inactive call. The call rests on the fitted dose curve; in most records, active means well fitted curve in the direction sought with a large enough effect; inconclusive means small, poorly fitted or top-dose-only effect, or effect the other way, or another doubt; inactive means no such curve, though single readings can be large or run the other way.
# Target: Pyruvate kinase PKLR (Homo sapiens) (UniProt P30613)
# Assay: Secondary LDH Assay for Activators of Human Liver Pyruvate Kinase: for Probe SAR;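 further: 0% = uninhibited enzyme rate and 100% = full activation by fructose bisphosphate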
# Details: purified hPK-L, LDH-coupled NADH fluorescence kinetic; series mostly up to 58.2 µM; activity change, positive = activation: at the top concentration
# Procedure, shortened: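 Purified hPK-L (10 nM) coupled to LDH (1 uM) in pH 8.0 Tris with 0.1 mM PEP, 4 mM ADP, 0.2 mM NADH. Initial rates from kinetic NADH fluorescence depletion over 3–6 min, normalised to uninhibited and fructose-bis-phosphate EC100 activation.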
# Sequence of Pyruvate kinase PKLR (Homo sapiens) (P30613 whole entry, looked up): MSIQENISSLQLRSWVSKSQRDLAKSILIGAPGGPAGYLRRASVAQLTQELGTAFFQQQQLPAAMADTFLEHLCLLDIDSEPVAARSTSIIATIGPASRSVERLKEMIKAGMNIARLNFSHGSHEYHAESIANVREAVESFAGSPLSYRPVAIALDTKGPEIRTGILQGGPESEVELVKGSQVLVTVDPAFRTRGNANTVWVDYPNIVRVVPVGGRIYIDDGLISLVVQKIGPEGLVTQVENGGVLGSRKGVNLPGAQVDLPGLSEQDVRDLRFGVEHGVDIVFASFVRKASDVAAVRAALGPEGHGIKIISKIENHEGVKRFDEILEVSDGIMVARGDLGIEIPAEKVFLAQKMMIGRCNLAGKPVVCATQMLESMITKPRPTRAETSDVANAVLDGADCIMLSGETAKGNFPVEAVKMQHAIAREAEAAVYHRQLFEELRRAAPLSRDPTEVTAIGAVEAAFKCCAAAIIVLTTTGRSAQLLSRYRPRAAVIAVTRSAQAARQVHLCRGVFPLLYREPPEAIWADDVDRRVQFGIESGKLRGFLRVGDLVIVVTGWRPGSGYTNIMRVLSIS
row,SMILES,"activity change, positive = activation"
1,Cc1ccc(N(C)S(=O)(=O)c2ccc3c(c2)CCC(=O)N3)cc1C,7.04%
2,O=C1c2ccccc2C(=O)N1c1cccc(=O)[nH]1,-7.14%
3,Cc1ccc(NS(=O)(=O)c2cc3c(cc2-c2cn[nH]c2)NC(=O)CO3)cc1C,8.73%
4,COc1cccc(Cn2ncc3c4sc(SC)cc4n(C)c3c2=O)c1,13.7%
5,Cc1ccc(NS(=O)(=O)c2cc3c(cc2Br)NC(=O)CO3)cc1C,-0.908%
6,O=C1CCc2cc(S(=O)(=O)Nc3ccccc3F)ccc2N1,-1.77%
7,CN=c1nc(-c2ccccc2)n(-c2ccccc2)s1,9.26%
8,CCNc1cccc(S(=O)(=O)N2CCCN(S(=O)(=O)c3ccc4c(c3)OCCO4)CC2)c1,24.7%
9,Cc1ccc(NS(=O)(=O)c2ccc(F)cc2)cc1C,-14.1%
10,O=C1CCc2cc(S(=O)(=O)Nc3ccc(Cl)cc3)ccc2N1,-12.1%
11,O=C1CCc2cc(S(=O)(=O)Nc3cccc(F)c3)ccc2N1,-11.8%
12,O=C1c2ccccc2C(=O)N1c1ccc(Cl)cc1,-9.95%
13,COc1cccc(N2C(=O)c3ccccc3C2=O)c1,-13.5%
14,O=C1CCc2cc(S(=O)(=O)Nc3ccncc3)ccc2N1,13.1%
15,Cc1ccc(NS(=O)(=O)c2ccc3c(c2)CC(=O)N3C)cc1C,1.64%
16,CSc1cc2c(s1)c1cnn(Cc3cccc(N)c3)c(=O)c1n2C,-6.85%
17,Cc1ccc(NS(=O)(=O)c2ccc3[nH]c(=O)[nH]c3c2)cc1C,12.7%
18,O=C1c2ccccc2C(=O)N1c1cncc2ccccc12,-15.4%
19,COc1cc(N2C(=O)c3ccccc3C2=O)c2ncccc2c1,-4.25%
20,O=C1c2ccccc2C(=O)N1c1cnc2ccccc2c1,-5.53%
21,N#Cc1ccc(NS(=O)(=O)c2ccc3c(c2)CCC(=O)N3)cc1,-11.8%
22,Cc1ccc(NS(=O)(=O)c2cc3c(cc2C)NC(=O)CO3)cc1C,10.9%
23,Cc1ccc(NC(=O)c2ccc3c(c2)CCC(=O)N3)cc1C,-8.05%
24,Cc1ccc(NS(=O)(=O)c2cc3c(cc2N2CCCCC2)NC(=O)CC3)cc1C,-20.5%
